Measured values from PubChem BioAssay (NCI).
“And” between values parts separate entries of the source, which are not always exact repeats. Equal values may be shown once. Compounds without any hit were thinned out: in the full panel of roughly 83,000, 20% have a hit.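 Percent growth is the endpoint: 0 to 100 indicates growth inhibition (40 means 60% inhibition), 0 means no net growth, and negative values indicate cell death.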 Values without a mark were called inactive. The source made the active and inactive calls. How the source made its calls: active means growth percent below 10; inactive means the rest.

Legend:
Test in all cases: NCI-60 one-dose screen, 48 h (100 = growth as untreated, 0 = no growth, -100 = all killed)
SK-MEL-2 melanoma = details: 10 µM unless noted
EKVX NSCLC = details: 10 µM unless noted
SN12C renal = details: 10 µM unless noted
UO-31 renal = details: 10 µM unless noted
TK-10 renal = test system: TK-10 renal
ACHN renal = details: 10 µM unless noted
CAKI-1 renal = details: 10 µM unless noted
A498 renal = details: 10 µM unless noted
CCRF-CEM leukemia = details: 10 µM unless noted
MOLT-4 leukemia = details: 10 µM unless noted

Compound | growth (SK-MEL-2 melanoma) | growth (EKVX NSCLC) | growth (SN12C renal) | growth (UO-31 renal) | growth (TK-10 renal; 10 µM unless noted) | growth (ACHN renal) | growth (CAKI-1 renal) | growth (A498 renal) | growth (CCRF-CEM leukemia) | growth (MOLT-4 leukemia) | growth (TK-10 renal; 10 µM) [%] | growth (TK-10 renal; 100 µM)
Nc1ccc2c(c1)Cc1cc(N)c(N)cc1-2 | 88.8% | 88.6% | 93.3% | 91.4% | 119% | 101% | 102% | 98.8% | – | – | – | –
Nc1cc(F)ccc1[N+](=O)[O-] | 114% | 100% | 98.6% | 94.2% | 104% | 104% | 92.2% | 102% | 110% | 109% | – | –
C/C(=N\Nc1ccc([N+](=O)[O-])cc1[N+](=O)[O-])c1ccc(Br)cc1 | 97.4% | 96.4% | 96.2% | 85% | 105% | 105% | 98.1% | 102% | 96.5% | 104% | – | –
O=C(OCc1ccccc1)n1nnc2ccccc21 | 108% | 98.2% | 97% | 94.9% | 107% | 108% | 93.1% | 124% | 111% | 116% | – | –
O=C1C=C(c2ccccc2)C(O)(c2ccccc2)C1 (centres undefined) | 103% | 89.8% | 99.7% | 83.5% | 99.6% | 96% | 89.9% | 105% | 100% | 95.4% | – | –
CC(=O)NNC(=S)/N=C\C(C(=O)c1ccccc1)=C(/O)c1ccccc1 | 110% | 99.4% | 107% | 79.8% | 130% | 99.5% | 98.3% | 105% | 102% | 93% | – | –
Cc1onc(-c2c(F)cccc2Cl)c1-c1ncc(-c2ccc(Br)cc2)o1 | 74.8% | 46% | 34% | -0.651% (active) | 46.8% | 32.8% | 33.1% | 86.4% | 39.5% | 16.9% | – | –
O=C(NCc1ccccc1)/C(=C/c1ccccc1)NC(=O)c1ccccc1 | 102% | 103% | 100% | 92% | 108% | 104% | 103% | 90.9% | 94.4% | – | – | –
NC(=S)N/N=C/c1ccc(OC(=O)COc2ccc(Cl)cc2)cn1 | 62.8% | 93.6% | 28.2% | 24.9% | 74.9% | 12.5% | 0.332% (active) | 57.3% | 18.6% | 16.5% | – | –
CC(=O)N=c1ccc2nc3c(cc(N)c4ccccc43)oc-2c1 | -42.4% (active) | 2.37% (active) | -72.8% (active) | -43.9% (active) | 47.6% | 32.5% | -23.1% (active) | 80.5% | -11.5% (active) | -37.2% (active) | – | –
COC1C(=O)CCC2(CO2)C1(O)C1(C)OC1CCC(C)C (centres undefined) | 78.7% | 76.2% | 74.9% | 48.7% | 119% | 72.1% | 71.4% | 113% | 70.4% | 94% | – | –
O=[n+]1ccn([O-])c2ccccc21 | 120% | 104% | 97.4% | 88.6% | 98.3% | 104% | 96.2% | 81% | 17.7% | 102% | – | –
Nc1c(Br)cc(O)c2c1C(=O)c1ccccc1C2=O | 55.4% | 96.6% | 80.9% | 85.1% | 91.1% | 97.1% | 83.8% | 76.4% | 56.5% | 50.1% | – | –
O=C(O)C1CSC(c2ccccc2)N1 (centres undefined) | 89.2% | 99.1% | 93.2% | 91.6% | 95.6% | 94.4% | 105% | 81% | 121% | 115% | – | –
CN1CCN(C(=S)S)CC1 | 114% | 106% | 108% | 98.4% | 111% | 105% | 99.5% | 118% | 89% | 105% | – | –
NC(=S)N/N=C/c1ccc(OC(=O)COc2ccccc2)cn1 | 69.3% | 109% | 34.7% | 24.5% | 74.7% | 8.03% (active) | 3.88% (active) | 70.5% | 18.9% | 22.3% | – | –
S=C(Sc1ccc(Cl)cc1)Sc1ccc(Cl)cc1 | 90.9% | 49.1% | -47.6% (active) | -59.8% (active) | -36.3% (active) | 70% | -75.6% (active) | 70.6% | -15.8% (active) | -25.4% (active) | – | –
CC(=O)NC(CCC(=O)c1ccccc1)C(=O)O (centres undefined) | 104% | 99.2% | 98.5% | 98.5% | 93.8% | 108% | 102% | 99.4% | 103% | – | – | –
C=CC(C)(C)n1cc(C2=C(O)C(=O)C(c3cn(C(C)(C)C=C)c4ccccc34)=C(O)C2=O)c2ccccc21 | 95.9% | 87.2% | 101% | 74.1% | – | 94.4% | 89.7% | – | 78.5% | 88.7% | 92.7 | -99.2% (active) and -100% (active)
CCN(CC)CCCC(C)NC(=S)N/N=C(\C)c1ccccn1 (centres undefined) | 83.6% | 47.7% | 35.9% | 14.8% | 48.4% | 31.4% | 20.1% | 72.1% | 29.8% | 9.05% (active) | – | –
COc1ccc(C)cc1NC(=O)SC(C)C | 102% [100 µM] | 102% [100 µM] | 96.6% [100 µM] | 82.9% [100 µM] | 128% [100 µM] | 100% [100 µM] | 95.5% [100 µM] | 92.3% [100 µM] | 106% [100 µM] | 106% [100 µM] | – | –
CC(C)(C)[Si](C)(C)OCC1OC(n2cnc3c(N)ncnc32)CC1OS(C)(=O)=O (centres undefined) | 105% | 105% | 101% | 86.8% | 99.7% | 114% | 96.2% | 67.6% | 101% | 105% | – | –
NNC(=O)c1ccccc1N | 168% | 110% | 108% | 99.2% | 129% | 111% | 104% | 140% | -39.5% (active) | 112% | – | –
CN(CCCN(C)CCC1CCCCC1)CCC1CCCCC1 | 74.8% | 61.4% | 53.1% | 49.8% | 76.1% | 35.4% | 46.9% | 84.7% | 20.9% | 20.5% | – | –
Oc1cccc(CNC2CCCCC2)c1 | 115% | 115% | 106% | 86.6% | 105% | 107% | 106% | 136% | 107% | 106% | – | –
Oc1cc(O)c2c(c1)O[C@H](c1ccc(O)c(O)c1)[C@@H](O)C2 | 106% | 99.4% | 102% | 89.5% | 106% | 98% | 99.4% | 120% | 94.4% | – | – | –
C(=C\c1ccncc1)/c1ccncc1 | 88.2% | 105% | 101% | 84.7% | 102% | 98.9% | 129% | 120% | 101% | – | – | –
